Assay results taken from PubChem BioAssay AID431 (Sanford-Burnham Center for Chemical Genomics, 2006).
The whole screen tested about 63,000 compounds, of which about 1,100 (1.7%) were called active. This is one part of a sample in which actives are shown more often than they occur. Entries with a potency or affinity are not part of this list. Values without a mark were called inactive.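 Rule for the calls: active = compounds whose percent cytotoxicity in the single-dose primary screen, scaled between solvent and toxic-drug controls, exceeds 50; inactive = the rest.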

experiment: cytotoxicity in KRAS-transformed pancreatic duct cells, primary screen, cell-based, fluorescence, HTS (AID 431); settings: HPDE-C7K KRASV12 cells, Alamar Blue viability, 48 h; at 10 µM; hits give high values;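 note: 0% = DMSO solvent wells and 100% = doxorubicin-treated wells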

SMILES | cytotoxicity
C=CCOc1ccccc1/C=N/O | -4.8%
COc1ccc(N(Cc2cc3ccccc3[nH]c2=O)C(=O)C2CCCO2)cc1 (stereo not drawn) | 14.6%
CCN(CC)CCNc1nc(-c2ccco2)c2c(c1C#N)CC(C)(C)OC2 | -15.7%
O=S(=O)(c1ccc(Nc2ccc3c(c2)OCO3)nc1)N1CCOCC1 | -0.1%
O=C(Nc1ccc(O)cc1)c1ccc(C(=O)c2ccccc2)o1 | -1.3%
CCn1c(SCC(=O)NCc2cccs2)nnc1-c1ccncc1 | -3.4%
CC1CCN(Cc2ccc(NC(=O)CC3Oc4ccccc4NC3=O)cc2)CC1 (stereo not drawn) | 0.1%
O=C(c1ccc2ccccc2c1)N1CCN(c2ccc(O)cc2)CC1 | 65.9% (active)
CCOc1ccccc1NC(=O)N1CCCC1C(=O)Nc1ccc(NC(C)=O)cc1 (stereo not drawn) | -3.3%
O=C(CN1C(=O)NC2(CCCc3ccccc32)C1=O)N1CCc2ccccc2C1 (stereo not drawn) | -21.3%
CCc1nc(C)ccc1OCC(=O)O | -10.4%
CCSc1nnc(NC(=O)CSc2nnc(Cc3cccn3C)n2-c2ccc(C)cc2)s1 | 50.6% (active)
O=C1c2[nH]nc(-c3ccccc3O)c2C(c2ccccc2)N1Cc1ccco1 (stereo not drawn) | 32.3%
Cc1cc(=O)[nH]c(SCC(=O)N2CCN(C(c3ccccc3)c3ccccc3)CC2)n1 | -3.1%
CC(=O)NC1(C(F)(F)F)C(=O)Nc2c1c(=O)[nH]c(=O)n2Cc1ccco1 (stereo not drawn) | -16.1%
Cc1oc(-c2ccc(Cl)cc2)nc1CN1CCC(C(=O)N2CCN(c3ccccn3)CC2)CC1 | 8%
CCOc1ccc(-c2[nH]ncc2Oc2cccc(OC)c2)c(O)c1 | 58.3% (active)
O=C(O)CCC(=O)Nc1nnc(C(F)(F)F)s1 | -6.4%
CN(C)Cc1c(O)ccc2occ(C(=O)c3ccccc3)c12 | 6.6%
COc1ccc2cc(CN(CCc3ccccc3)Cc3nnnn3Cc3ccco3)c(=O)[nH]c2c1 | 33.5%
CC1=C(C(=O)Nc2cccc(C)n2)C(c2ccc3c(c2)OCO3)C2=C(CC(c3ccco3)CC2=O)N1 (stereo not drawn) | 7.4%
Clc1ccccc1CN(Cc1ccccc1)c1ncnc2nc[nH]c12 | 115% (active)
COC(=O)c1c(NC(=O)c2cccs2)sc2c1CCC(C)C2 (stereo not drawn) | 5.5%
COc1cccc(S(=O)(=O)Nc2ccc(C(=O)NCc3ccco3)cc2)c1 | -28.4%
COc1cc(C(=O)Nc2cccc(-c3nc4cc(C)ccc4o3)c2)cc(OC)c1OC | 43.8%
Cc1ccc2cccc(OCC(=O)NCc3ccco3)c2n1 | -8.8%

SMILES | cytotoxicity
Cn1c(=O)c2cc(S(=O)(=O)N3CCN(c4cccc(C(F)(F)F)c4)CC3)ccc2n(C)c1=O | -3.4%
C=CCn1c(SCc2csc(C)n2)nc2sc3c(c2c1=O)CCCCC3 | 2.5%
Cn1nnnc1SCCNC/C=C/c1ccccc1 | 14.4%
CC1CCCCN1CC(=O)Nc1sc2c(c1C#N)CCC2 (stereo not drawn) | -11.1%
C/C=C/Cn1c(SCc2ccc(C)cc2)nc2c1c(=O)[nH]c(=O)n2C | 57.9% (active)
CCOC(=O)CSC1=C(C#N)C(c2ccc3c(c2)OCO3)CC(=O)N1 (stereo not drawn) | 27.9%
O=C1CC(c2ccco2)CC(O)=C1C=Nc1cc(Cl)ccc1O (stereo not drawn) | 75.8% (active)
O=C(CSc1nc(-c2ccc(F)cc2)cs1)NC(=O)NCc1ccco1 | 1%
CCCOc1ccc2nc(NC(=O)OC)[nH]c2c1 | 61.1% (active)
CCOC(=O)c1c(C)n(C)c2cc(Br)c(C(=O)OC)cc12 | 5.9%
CN1CCN(c2ccc(NC(=O)c3ccccc3Br)cc2)CC1 | 2.5%
COC(=O)[C@@H](NC(=O)Nc1ccccc1F)C(C)C | 1.9%
O=C(O)CC(CNS(=O)(=O)c1ccccc1)c1ccccc1 (stereo not drawn) | 0%
O=C(CN1CCN(Cc2ccccc2Cl)C1=O)N1CCCCCC1 | -10.9%
CCc1ccc(-n2c(O)cnc2Nc2nc(C)cc(C)n2)cc1 | -3%
CCCCn1c(=N)n(CC(O)COc2ccccc2)c2ccccc21 (stereo not drawn) | 13.3%
c1ccc(-c2cc(-c3nc(-c4cccnc4)no3)c3ccccc3n2)cc1 | -19.7%
O=C(O)c1cccc(S(=O)(=O)N2CCCC2)c1 | -8.3%
CCNc1nc(CC)nc2c1oc1ccccc12 | -17.1%
COc1ccc(Br)cc1CNc1ccc(O)cc1 | 50% (active)
Cc1nonc1NC(=O)CSc1nc2cc(Cl)ccc2c2c1CCCC2 | 36.2%
COc1ccc(Cl)cc1NC(=O)CN(C(=O)c1ccco1)C1CCCCC1 | 4.7%
O=C(Nc1ccc2nc(-c3ccco3)c(-c3ccco3)nc2c1)N1CCCCCC1 | 38.8%
COc1ccccc1N=c1oc2cc(O)ccc2cc1C(=O)NCC1CCCO1 (stereo not drawn) | 7%
COc1ccc(-c2n[nH]c(C)c2-c2cnn(-c3ccccc3)c2)c(O)c1 | 29.6%
Cc1ccc(C(=O)CC(C(=O)O)n2cccn2)cc1 (stereo not drawn) | -4.8%

SMILES | cytotoxicity
COc1ccccc1CNc1ncnc2nc[nH]c12 | 4.5%
O=C(Nc1ccc(S(=O)(=O)N2CCCCCC2)cc1)c1ccc(Br)o1 | 55.5% (active)
COc1ccc(OC)c(C2=Nn3c(nnc3-c3cc(OC)c(OC)c(OC)c3)SC2)c1 | 10.4%
CCOC(=O)N1CCN(C(=O)c2c(O)c3cccc4c3n(c2=O)CC4)CC1 | -3%
O=C(CSCc1ccccc1)NC1CCSC1=O (stereo not drawn) | 11.9%
COc1cccc(C2=CC(c3ccccc3)n3nnnc3N2)c1 (stereo not drawn) | 43.2%
Cc1ccc(S(=O)(=O)C(C#N)c2nc3ccccc3nc2N2CCCC2)cc1 (stereo not drawn) | 34.2%
CCN(CC)C(=O)CSc1nc(C)cc(-c2cccs2)c1C#N | 2.8%
CSc1nnc(-c2nnc(SC)n2-c2ccccc2)n1-c1ccccc1 | -8.3%
COc1ccccc1C1C2CCCCC2(O)CCN1CC(=O)Nc1ccccc1 (stereo not drawn) | -7.4%
C=CCn1c(SCC(=O)NC(=O)NCc2ccco2)nc2sc(CC)cc2c1=O | 63.4% (active)
COc1ccccc1C(=O)Nc1nnc(-c2ccc(F)cc2)o1 | -1.2%
CCc1cc(C(=O)COc2ccccc2F)c(O)cc1O | -13.8%
Cc1nc(SCC(=O)N2CCCc3ccccc32)c2oc3ccccc3c2n1 | -19.9%
N#CC1=C(SCC(=O)NC23CC4CC(CC(C4)C2)C3)NC(=O)C(C#N)C12CCCCC2 (stereo not drawn) | 45.6%
Cc1ccc(C)c(S(=O)(=O)NC(CCC(N)=O)C(=O)O)c1 (stereo not drawn) | 5%
CN(C)c1ccc(C2C=C(c3ccc(Cl)cc3OC(F)F)Nc3ncnn32)cc1 (stereo not drawn) | 50.9% (active)
Cc1cc2c(c(=O)n1CCN(C)C)C(c1ccc(Br)cc1)C(C#N)=C(N)O2 (stereo not drawn) | 54.2% (active)
CCCCCc1c(C)nc(NCc2ccccc2)[nH]c1=O | 2.9%
CC(CN1CCCCC1)OC(=O)c1cc2ccccc2o1 (stereo not drawn) | -6.7%
CCC(c1nnnn1Cc1ccccc1)N1CCN(C(=O)c2ccco2)CC1 (stereo not drawn) | -1.7%
O=C(Cn1ncc2c(=O)oc3ccccc3c21)N1CCN(C(=O)c2ccco2)CC1 | 0.4%
Cc1ccc2cc(CN(Cc3ccccc3)Cc3nnnn3C3CCCC3)c(=O)[nH]c2c1 | 56.3% (active)
CCOc1cc(N2CCOCC2)c(OCC)cc1NC(=O)COc1cccc2cccnc12 | 51% (active)
C=CCn1cnc2c(c1=O)c1nc3ccccc3nc1n2Cc1ccccc1 | -3.7%
OC(CCN1CCCC1)(c1ccccc1)C1CCCCC1 (stereo not drawn) | 28.9%

SMILES | cytotoxicity
Clc1ccc(-c2nc(NCCN3CCOCC3)c3ccccc3n2)cc1 | 40.9%
CCN=C(Nc1ccc2c(c1)OCO2)SC1CC(=O)N(c2ccccc2F)C1=O (stereo not drawn) | -6%
N#Cc1c(NC(=O)CSc2nnnn2C2CCCCC2)sc2c1CCCC2 | -26.1%
CCOC(=O)c1c(NC(C)=O)no[n+]1[O-] | -10.4%
Cc1cc2ccccc2c(=O)[nH]1 | 3%
O=C(Nc1ccc(F)c(Cl)c1)c1ccc2c(=O)n3c(nc2c1)CCCCC3 | -3.7%
O=C(O)C1CCN(c2nc(-c3ccccc3)nc3c2oc2ccccc23)CC1 | 27.2%
Cc1cccc2cc(C#N)c(N3CCN(C)CC3)nc12 | 1.8%
Cc1c(NC(=O)c2ccc3c(c2)OCO3)cccc1-c1nc2ccccc2o1 | -4.5%
O=C(CSc1nnnn1-c1ccc2c(c1)OCCO2)c1cccc2c1OCCO2 | 10.2%
O=C(Nc1ccc2c(c1)OCO2)Nc1ccc(Br)cn1 | 21.3%
CCOC(=O)C1CCCN(CCC(C)c2ccccc2)C1 (stereo not drawn) | 20.5%
O=C(NCc1ccc2c(c1)OCO2)c1ccc(-c2ccc(Cl)cc2)o1 | 61.3% (active)
FC(F)(F)c1ccccc1Nc1nccs1 | 14.9%
CC1CCN(CC(O)COC2CCC(C(C)(C)C)CC2)CC1 (stereo not drawn) | 50.3% (active)
CCOC(=O)c1cccc(C(=O)OCC)n1 | -5.9%
CCOc1ccccc1OCC(=O)O | 6.8%
COc1ccc(S(=O)(=O)N(C)CC(=O)NC2CCCC2)cc1Cl | -18%
Cc1ccc(S(=O)(=O)C(C#N)c2nc3ccccc3nc2N2CCCC2)cc1C (stereo not drawn) | 56.7% (active)
CCNS(=O)(=O)c1ccc(OCCNS(C)(=O)=O)cc1 | -2.5%
COc1ccccc1C(c1nnnn1CS(=O)(=O)c1ccc(C)cc1)N1CCSCC1 (stereo not drawn) | -16.2%
O=C(CN1CCc2ccccc2C1)Nc1ccccc1N1CCCCCC1 | 62.4% (active)
O=C(c1ccccc1)c1ccc(OCC(O)CN2CCOCC2)cc1 (stereo not drawn) | 10.8%
O=C(Nc1ncnc2sc3c(c12)CCC3)c1ccco1 | 10.7%
CN(c1ccccc1)S(=O)(=O)c1ccc(C(=O)Nc2nnc(-c3ccc(F)cc3)o2)cc1 | 62.8% (active)
